Screens as filed in PubChem.
Cruzain Triton: inhibitors of Trypanosoma cruzi cruzain with detergent; 200,000 tested, 0.43% active; purified cruzain, Z-FR-AMC fluorescence, 0.01% Triton; P25779; Potency, µM, without a hit: max response, negative = inhibition, hits mostly inhibitors;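 also: plate controls were neutral wells for no effect and buffer without enzyme for full effect; nearly all actives have a fitted effect of over 40% in size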
Target sequence (P25779 123-467 limits assumed): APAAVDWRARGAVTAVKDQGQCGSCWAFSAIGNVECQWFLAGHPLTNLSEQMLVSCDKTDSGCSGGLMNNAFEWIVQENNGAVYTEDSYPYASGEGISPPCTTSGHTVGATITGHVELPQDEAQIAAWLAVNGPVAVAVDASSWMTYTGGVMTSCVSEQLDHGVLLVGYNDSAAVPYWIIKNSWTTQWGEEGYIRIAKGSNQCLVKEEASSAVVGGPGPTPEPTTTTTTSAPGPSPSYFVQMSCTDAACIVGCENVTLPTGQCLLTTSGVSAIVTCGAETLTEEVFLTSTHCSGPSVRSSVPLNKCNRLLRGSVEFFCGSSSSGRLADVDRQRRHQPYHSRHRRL
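Z-FR-AMC hydrolysis (2 uM substrate) by cruzain (1.5 nM) monitored kinetically at ex 360/em 450 nm after 15 min room-temperature compound exposure; 0.01% Triton X-100, pH 5.5, 5 mM DTT.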
Cruzain inh noDet: inhibitors of Trypanosoma cruzi cruzain without detergent. purified cruzain, Z-FR-AMC fluorescence, no detergent. Potency, µM, inactives show max response, negative = inhibition, usual class: inhibitors. 200,000 tested, 2.3% active. AID 1476;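 also: plate controls were enzyme without inhibitor for no effect and buffer without enzyme for full effect; nearly all actives have a fitted effect of over 40% in size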
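Purified cruzain at 1.5 nM, pre-incubated 15 min with compound at room temperature in 100 mM sodium acetate pH 5.5, 5 mM DTT, 0.00005% Triton X-100. Reaction started with 2 uM Z-FR-AMC; AMC fluorescence increase over 60 s gives rate.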
Starred values were filed as active, the others as inactive; u = inconclusive. The list is not random: actives were taken first. Their share in the collection is about 2.4%. Calls follow the shape of the dose curve; as a rule, active = well fitted curve in the direction sought with a large enough effect; inconclusive = small, poorly fitted or top-dose-only effect, or another doubt; inactive = no such curve, though single readings can be large; an effect the other way counts as inactive or inconclusive. Potency is read from the fitted curve at half-maximal effect.

SMILES | Cruzain Triton | Cruzain inh noDet
C=CCSc1nnc(CSc2nc3sc4c(c3c(=O)[nH]2)CCCC4)n1-c1ccccc1 | -10% | 15%
O=C(Nc1ncc(Cc2ccccc2Cl)s1)c1ccc(-c2cccc([N+](=O)[O-])c2)o1 | -1% | 6.3µM*
O=C(NCCO)c1ccc(Cl)cc1 | 0% | -6%
CCOc1ccc(CNC(=O)Cn2ccc3cc(S(=O)(=O)N4CCCCC4)ccc32)cc1 | -8% | -28%
O=[N+]([O-])c1cc(C(F)(F)F)ccc1-n1nnc2ccccc21 | -5% | 6%
Cc1nc(N2CCCC2)ncc1C(=O)Nc1ccccc1 | -3% | -4%
COc1cc(C(=O)Nc2ccc(Oc3ncnc4sc(-c5ccccc5)cc34)cc2)cc(OC)c1OC | 1% | 10%
CCOC(=O)c1sc2ccccc2c1S(=O)(=O)N1CCN(c2cc(C)ccc2C)CC1 | -4% | 20µM*
Cc1ccccc1NC(=O)c1nc(S(C)(=O)=O)ncc1N(Cc1ccco1)Cc1sccc1C | -7% | -13%
Clc1ccccc1-c1nc(NC2CCNCC2)c2ccccc2n1 | 0% | -6%
COC(=O)c1c(NC(=O)CN2CCN(Cc3ccc4c(c3)OCO4)CC2)sc(C)c1C | 1% | 0%
CCOC(=O)c1c(NC(=O)C2=C(C)NC(=S)NC2c2ccc(C)cc2)sc(C)c1C (stereo not given) | -8% | 20µM*
Cc1ccc(S(=O)(=O)N2CCCC2C(=O)Nc2ccc(Br)cc2)cc1 (stereo not given) | -7% | -1%
Cc1ccc(S(=O)(=O)N(CC(=O)Nc2cccc([N+](=O)[O-])c2)C2CCCCC2)cc1 | -5% | 4%
COc1ccc(N(CC(=O)Nc2cc(C)ccc2C)S(=O)(=O)c2ccc(OC)c(OC)c2)cc1 | -1% | 5%
COC(=O)c1cc(=O)c(O)c2c(O)c(O)ccc2c1 | -22% | -13%
CCOC(=O)c1cccc(NC(=O)c2cc3sccc3n2Cc2ccc(Cl)cc2)c1 | 4% | 9%
CCC1CCc2c(sc(NC(=O)C3c4ccccc4Oc4ccccc43)c2C#N)C1 (stereo not given) | -5% | 7.9µM*
O=C(N/N=C/c1cccnc1)/C(=C\c1cccs1)NC(=O)c1ccccc1 | -12% | -7%
COc1ccc(NC(=O)COC(=O)/C=C/C(=O)OCC(=O)Nc2ccc(OC)c(Cl)c2)cc1Cl | -20% | 25µM*
CC(=O)Nc1cccc(NC(=O)Cn2cnc3c2c(=O)n(C)c(=O)n3C)c1 | -4% | -3%
COC(=O)CSc1nc2c(c(-c3ccco3)c1C#N)CCCC2 | 28µM* | 20µM*
COc1cc(/C=C(\C#N)c2nc3ccccc3[nH]2)ccc1OC(=O)c1ccco1 | -4% | -9%
O=C(CSc1nnc(-c2ccccc2)c(-c2ccccc2)n1)NCc1ccco1 | -12% | u
CCOC(=O)c1[nH]c2ccccc2c1NC(=O)c1ccc(OC)c(OC)c1 | -7% | 9%
SMILES | Cruzain Triton | Cruzain inh noDet
COc1ccccc1OCCN1CSC(=S)N(C)C1 | u | 20µM*
COc1cccc(-c2ccc3c(N)c(C(=O)c4ccc(Br)cc4)sc3n2)c1 | -3% | 7.9µM*
FC(F)(F)c1cccc(-c2ccc(-c3csnn3)o2)c1 | -7% | -2%
COc1cccc(OCc2cc(C3Nc4ccccc4C(=O)N3Cc3ccco3)ccc2OC)c1 (stereo not given) | -7% | 16µM*
COc1ccccc1CNC(=O)C1CCN(S(=O)(=O)c2c(C)noc2/C=C/c2cccs2)CC1 | -4% | u
COc1ccc(N2CCC(CNC(=S)Nc3cccc(C)c3)C2)cc1 (stereo not given) | -6% | -28%
O=C(NC(C(=O)N/N=C/c1c2ccccc2cc2ccccc12)c1n[nH]c(=O)c2ccccc12)c1ccccc1 (stereo not given) | 2% | 13µM*
Cc1ccccc1CNC(=O)CCC(=O)N1CC2CCCN2c2ccccc21 (stereo not given) | -5% | -12%
COc1ccccc1N1CCN(S(=O)(=O)c2ccccc2F)CC1 | -5% | 0%
COc1ccc(NC(=O)C2=C(C)Nc3nc(SCc4ccc(Cl)cc4)nn3C2c2cccc(OC)c2OC)cc1 (stereo not given) | 1% | 8%
COc1cc(NC(=O)C2CCN(S(=O)(=O)c3c(C)noc3/C=C/c3ccccc3F)CC2)cc(OC)c1OC | -3% | u
COc1ccccc1/C=C/C=N/n1c(-c2cc(C)[nH]n2)n[nH]c1=S | -9% | 4%
COc1cc(/C=C(\C#N)c2nc3ccccc3[nH]2)c([N+](=O)[O-])cc1OCc1ccccc1 | -5% | 32µM*
O=C(Cc1ccc(F)cc1)NCc1ccc2c(c1)CCN2C(=O)c1ccc(F)cc1 | -1% | -3%
CCC(C)(C)C1CCc2c(sc(N)c2C(N)=O)C1 (stereo not given) | -25% | u
COc1ccc(OC)c(CNC(=O)c2ccc3c(c2)c(C)c(C)n3C)c1 | -2% | u
COc1ccc(C)cc1NS(=O)(=O)c1ccc2c(c1)[C@H]1C=CC[C@H]1[C@@H](c1cccc(Cl)c1)N2 | -15% | u
CCc1ccc(C(=O)c2cnc3ccc(C)cc3c2S(=O)(=O)c2ccc(OC)cc2)cc1 | -2% | -11%
CC(=O)Nc1cccc(NC(=O)CSc2ccc(C(F)(F)F)cc2[N+](=O)[O-])c1 | -1% | 1%
CC(C)c1ccc(NC(=O)c2ccc(F)c(S(=O)(=O)N3CCN(c4ccccc4F)CC3)c2)cc1 | 3% | 21%
COc1cccc(Cn2c(=O)c(-c3cccs3)nc3cnc(OC)nc32)c1 | 3% | 12%
CCOc1ccc(Nc2nc3ccccc3n3nnnc23)cc1 | -3% | -1%
Cc1cccc2cc(CN(Cc3cccs3)Cc3nnnn3Cc3ccccc3)c(=O)[nH]c12 | -1% | 0%
N#C/C(=C\c1ccc(N2CCCCC2)c([N+](=O)[O-])c1)c1nn(-c2ccccc2)c(N)c1C#N | -4% | 20µM*
O=C1OCCN1C(=O)[C@H]1[C@H](c2ccc([N+](=O)[O-])cc2)C(c2cccc(Cl)c2)=NN1c1ccccc1 | 0% | 11µM*
SMILES | Cruzain Triton | Cruzain inh noDet
O=C1CCSc2cccc3cccc(c23)N1 | -4% | -7%
CN[C@H](Cc1ccccc1)c1cccc(OC)c1O | 0% | 6%
Cc1ccc(CNC(=O)C2CCN(S(=O)(=O)c3c(C)noc3/C=C/c3cccs3)CC2)cc1 | -5% | 0%
O=C(Cn1c(=O)n(Cc2ccccc2)c(=O)c2oc3ccccc3c21)Nc1ccc(Cl)cc1 | -1% | -12%
CCCN(CCC)C(=O)Cn1c(=O)n(-c2cccc(OC)c2)c(=O)c2c3c(sc21)CCCC3 | -4% | -9%
CCOC(=O)c1ccc(N2CCN(c3cc(Cl)ccc3C)CC2)c(NC(=O)Nc2ccc(OCC)cc2)c1 | 0% | -1%
COc1cccc(C(=O)c2c(N)c(-c3nc(-c4ccccc4)cs3)c3ccccn23)c1 | -2% | 10µM*
O=C(c1ccc2nc(-c3ccco3)c(-c3ccco3)nc2c1)N1CCN(c2ccccc2)CC1 | u | -2%
CN(C)c1ccc(NC(=O)Cn2c(SCc3ccc(F)cc3)nc3ccncc32)cc1 | -6% | -4%
CCOC(=O)Cn1c(=NC(=O)c2sc3ccccc3c2Cl)sc2cc(S(N)(=O)=O)ccc21 | -7% | 7.9µM*
CN(C)c1ccc(CNS(=O)(=O)c2ccc3[nH]c4c(c3c2)CCCCC4)cc1 | -13% | u
COc1ccc(-c2cn3c(n2)sc2cc(C(=O)NC4CCCCCC4)ccc23)cc1 | -5% | -8%
Oc1ccc(Cl)cc1-c1cc(-c2cccc(Br)c2)n[nH]1 | -4% | 13µM*
Cc1ccc(CSCCNC(=O)/C=C/c2ccc(Cl)cc2)cc1 | 4% | 13µM*
O=C(Nc1ccc(Oc2ccccc2)cc1)c1ccc(F)c(S(=O)(=O)N2CCN(c3ccccc3F)CC2)c1 | 0% | 7.9µM*
O=C(C[n+]1ccc2ccccc2c1)c1ccc2ccc3ccccc3c2c1 | -3% | 3.2µM*
